This is a sample that favours compounds with a hit; in the whole collection about 11% have one here.
NS1 function inh – qHTS Assay for Inhibitors of Influenza NS1 Protein Function. Potency, µM (series often up to 46.1 µM), for the others: at the highest dose activity, positive = more growth. AID 2326, 2010. actives 0.4% (n = 270,000); calls by dose curve; also: actives are rising curves; nearly all actives have a fitted effect of over 50% in size
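Recovery from NS1-induced slow growth read by OD600 in budding yeast switched to galactose assay medium (pH 6.0, -URA) at 1:100 dilution. Compound 23 nl per well; the matching strain lacking NS1 serves as control.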
AMA1 RON2 block – qHTS for Inhibitors of AMA1-RON; Towards Development of Antimalarial Drug Lead: Primary Screen | Plasmodium falciparum AMA1 (3D7) - RON2 peptide interaction | AlphaScreen AMA1-biotinylated RON2 peptide binding | Potency, µM (top dose mostly 58.2 µM), for inactives: top-dose activity change, negative = inhibition, hits mostly inhibitors | actives 0.2% (n = 360,000);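 also: 0% = vehicle wells and -100% = peptide control; nearly all actives have a fitted effect of over 45% in size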
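AMA1 (3D7) with his tag at 25 nM final met compounds first, then biotinylated RON2 peptide at 25 nM; detection used donor plus acceptor beads, 10 µg/mL apiece, read by AlphaScreen after 30 min at room temperature.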
Pf growth 96h – Primary qHTS for delayed death inhibitors of the malarial parasite plastid, 96 hour incubation | P. falciparum luciferase reporter growth, 96 h | Potency, µM (titrated, usually from 28.7 µM), inactives show at the top dose activity change, negative = inhibition, hits mostly inhibitors | actives 6.9% (n = 320,000) | AID 504834, 2011; also: % is scaled to controls: 0 for no effect and ±100 for the full control effect
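Compounds incubated with erythrocytes infected by luciferase-expressing P. falciparum (2% hematocrit, 0.05% parasitemia final) for 96 hours, 37 C in 5% CO2. Growth inhibition scored as decreased luciferase luminescence.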
Pf growth 48h – Primary qHTS for delayed death inhibitors of the malarial parasite plastid, 48 hour incubation | P. falciparum luciferase growth in erythrocytes, 48 h | Potency, µM (titrated, usually from 28.7 µM), for the others: at the top dose activity change, negative = inhibition, actives largely listed as inhibitors | actives 5.9% (n = 310,000); also: % is scaled to controls: 0 for no effect and ±100 for the full control effect
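Growth was read as firefly luciferase luminescence after a 48 h, 37 C, 5% CO2 exposure of compounds to reporter-bearing P. falciparum cultures (0.1% parasitemia, 2% hematocrit final) in Albumax-supplemented RPMI 1640.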
Sm TGR inh – qHTS Assay for the Inhibitors of Schistosoma Mansoni Peroxiredoxins; purified TGR, DTNB reduction, TNB absorbance 405 nm; Schistosoma mansoni thioredoxin glutathione reductase (TGR), Q962Y6; actives 3% (n = 360,000); Potency, µM (series often up to 114 µM), for inactives: at the highest dose activity change, negative = inhibition, hits mostly inhibitors; AID 485364, 2010; also: % is scaled to controls: 0 for no effect and ±100 for the full control effect; nearly all actives have a fitted effect of over 60% in size
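First, TGR (20 nM dispensed) and NADPH were mixed with compound. Second, a 15 min room-temperature incubation followed. Third, further NADPH and then DTNB were added to start the reaction. Finally, TNB absorbance was monitored kinetically.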
Numbers without * were called inactive; ? = inconclusive; · = no result given. Unless noted, calls follow the shape of the dose curve; as a rule, active = well fitted curve in the direction sought with a large enough effect; inconclusive = small, poorly fitted or top-dose-only effect, or another doubt; inactive = no such curve, though single readings can be large; an effect the other way counts as inactive or inconclusive. Potency is read from the fitted curve at half-maximal effect.

SMILES	NS1 function inh	AMA1 RON2 block	Pf growth 96h	Pf growth 48h	Sm TGR inh
CCNC(=S)Nc1cccc(S(=O)(=O)NC2=NCCC2)c1	·	-7%	?	-22%	-28%
CCCCCC(=O)NNC1CC(=O)N(c2cccc(OCC)c2)C1=O (stereo not given)	12%	5%	?	27%	32µM*
COC(=O)CCCC1=CC2=C(c3ccccc3)C(=O)C(C)(OC(=O)C3CCCC3)C(=O)C2=CN1C1CCCCC1 (stereo not given)	13%	-11%	?	10µM*	20µM*
c1ccc(-n2ncc3c(NCc4ccc5c(c4)OCO5)ncnc32)cc1	-4%	-2%	?	-1%	-7%
C[C@@H]1CN([C@H](C)CO)C(=O)c2cc(NS(=O)(=O)c3cn(C)cn3)ccc2O[C@@H]1CN(C)S(C)(=O)=O	·	1%	·	·	·
COc1cccc(CNC(=O)CCCNC(=O)c2ccc(Cl)cc2)c1	-17%	-4%	?	?	22µM*
CCOP(=O)(NC12CC3CC(CC(C3)C1)C2)NC12CC3CC(CC(C3)C1)C2	6%	0%	2.9µM*	3.7µM*	-7%
CCc1ccccc1NC(=O)CCNS(=O)(=O)c1ccc2c(c1)CCN2C(=O)C1CC1	·	·	·	·	1%
O=C(NCC(c1ccco1)N1CCCC1)c1ccc(Cl)cc1 (stereo not given)	-8%	34%	0.93µM*	·	-14%
CCc1ccc(O)c(-c2cc(C(=O)Nc3cccnc3)[nH]n2)c1	3%	104%	0.41µM*	?	-2%
Cc1ccc(-n2ncc3c(NCc4cccnc4)ncnc32)c(C)c1	23%	17%	?	?	-1%
COCCc1nc2ccc(C(=O)N(C)Cc3cccc(-n4cccn4)c3)cc2o1	-12%	4%	?	0%	-14%
COc1cccc(NC(=S)NC2CC3CCCC(C2)N3C2CCCC2)c1 (stereo not given)	-2%	3%	7%	?	-30%
COc1ccc(C(CNC(=O)c2ccco2)N2CCOCC2)cc1 (stereo not given)	·	0%	33%	11%	-4%
O=C(CC1C(=O)NCCN1Cc1cccc(F)c1)NC1CCCCCC1 (stereo not given)	27%	4%	-7%	21%	?
O=C(CNC1CCCCCC1)Nc1ccccc1N1CCCCC1	-37%	-7%	?	?	-18%
Cc1oc(C)c2c(=O)ccc3c(c12)OC(N)=C(C#N)C3c1ccccc1 (stereo not given)	8%	-16%	75%	?	28µM*
CC1Cc2ccccc2N1C(=O)C1CCN(S(=O)(=O)c2cccs2)CC1 (stereo not given)	-10%	17%	0.93µM*	-27%	1%
COc1ccc2[nH]cc(C(=O)CN3CCN(C/C=C/c4ccccc4)CC3)c2c1	20%	·	10µM*	12µM*	-16%
O=C(NC(c1ccccc1)C(Cl)(Cl)Cl)c1ccccc1 (stereo not given)	8%	1%	-30%	?	-4%
O=C(C1CCN(c2ncnc3c2nc2n3CCCCC2)CC1)N1CCN(c2ccc(Cl)cc2)CC1	·	·	·	·	-8%
CCc1ccccc1N1CSC2=C(C#N)C(c3cc(OC)c(OC)cc3OC)CC(=O)N2C1 (stereo not given)	10µM*	-21%	68%	13µM*	6.3µM*
CC(=O)NCCCC(=O)NNC1CC(=O)N(c2cccc(Cl)c2)C1=O (stereo not given)	-6%	16%	20%	9%	11µM*
C[C@]12CC[C@@H]3c4ccc(O)cc4CC[C@H]3[C@@H]1CCC2=O	-20%	-2%	13µM*	?	2%
Cc1ccsc1CNCc1cc(Cl)ccc1O	·	23%	2.9µM*	1.7µM*	5%
SMILES	NS1 function inh	AMA1 RON2 block	Pf growth 96h	Pf growth 48h	Sm TGR inh
Cc1ccccc1C(=NC(=O)c1ccccc1)c1ccccc1	-51%	-8%	6.6µM*	8.3µM*	21%
C=CCN(C(=O)c1csnn1)C(C(=O)NCc1ccc(F)cc1)c1ccccc1F (stereo not given)	6%	-4%	?	7%	-2%
NC(CCC(=O)N[C@@H](CS)C(=O)NCC(=O)O)C(=O)O (stereo not given in full)	·	·	3µM*	2.1µM*	·
COc1ccc(CCNC(=O)c2cc3c(=O)n4cccc(C)c4nc3n(CC3CCCO3)c2=N)cc1 (stereo not given)	14%	1%	?	1.5µM*	-21%
COc1ccc(CNc2nc(-c3ccc(OC)c(OC)c3)cc(C(F)(F)F)n2)cc1	·	·	·	·	5%
Cc1ccc(C(=O)N2CCCC(C(=O)c3ccc(Oc4ccccc4)cc3)C2)cn1 (stereo not given)	-33%	-18%	8.3µM*	-15%	3%
COc1ccc(-c2cc(C(=O)N3CCCC3)c3ccccc3n2)cc1	-30%	-3%	3.7µM*	72%	-29%
O=C(c1ccco1)N1CCN(c2ccc(Cl)c(Cl)c2)CC1	-73%	-8%	·	·	·
O=C1C2C3C=CC(CNS(=O)(=O)c4ccccc4[N+](=O)[O-])(O3)C2C(=O)N1c1ccccc1 (stereo not given)	·	20%	?	?	3.2µM*
Cc1nnc(NC(=O)CSc2nc3c([nH]c4ccccc43)c(=O)n2-c2ccc(Cl)cc2)s1	·	·	·	·	0%
COc1ccc(-c2cc(C(F)(F)F)n3nc(C(=O)Nc4cccc(C(F)(F)F)c4)c(Br)c3n2)cc1	·	·	·	·	-2%
COC(=O)c1cc(C(=O)Nn2cnnc2)cc([N+](=O)[O-])c1	19%	-8%	?	3%	-17%
CC1CC2(CCCC2)N(C(=O)N(C)C)c2ccc(F)cc21 (stereo not given)	-2%	-1%	26%	-9%	-30%
CCOc1ccc(C(=O)Nc2ccc(C(=O)OCc3cc(=O)n4nc(CC)sc4n3)cc2)cc1	·	·	·	·	-1%
CCOc1ccc(OCC)c(NC(=O)c2ccc(CNc3c(N4CCCC4)c(=O)c3=O)cc2)c1	-2%	14%	?	12µM*	-18%
COc1cc(CN2CC(=O)N(c3cccc(Cl)c3C)C2=S)cc(OC)c1OC	9%	-10%	0%	2.6µM*	4%
CCn1cc(C(=O)O)c(=O)c2cc(F)c(N3CCN[C@@H](C)C3)c(F)c21	·	·	?	-23%	·
CCN(CC)CCN1C(=O)C2C3c4ccccc4C(c4ccccc43)C2C1=O (stereo not given)	1%	-3%	5.2µM*	?	6%
